High-throughput results as filed in PubChem BioAssay.
IP6K1 inhibitor – inhibitors of human IP6K1 | Q92551 | IP6K1 kinase, ADP-Glo luminescence, 2 h; stronger effect = lower value | activity change, % (series mostly up to about 58 µM) | actives 0.81% (n = 140,000); in the data active = activity change below about -25%; note: % is set by controls: 0 for no effect and ±100 for the full control effect
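ADP-Glo luminescence measures ADP made by human IP6K1 during a 2 h RT reaction with ATP/IP6 (mix at 1.3 mM/130 uM); top library doses 57.5 and 19.1 uM final.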
HEK293 viab – cell viability loss counter-screen. HEK-293-SNCA-luc viability, GF-AFC fluorescence, 24 h. Potency, µM (top dose mostly 57.1 µM), for the others: at the highest dose activity change, negative = cytotoxicity, usual class: cytotoxic. actives 0.12% (n = 150,000);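 note: potency is the fitted concentration of half-maximal effect; 0% = DMSO-treated cells and -100% = medium-only wells without cells; nearly all actives have a fitted effect of over 30% in size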
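HEK-293-SNCA-luc cells (1500/well) plated 24 h, then exposed 24 h to a dilution series; GF-AFC added 30 min at 37C, fluorescence 405/540 nm; normalised to medium-only and DMSO wells, Hill fit.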
KDM5B inh – blocks human KDM5B histone demethylase activity. Q9UGL1. KDM5B demethylase, FDH-coupled NADH fluorescence (FDH is formaldehyde dehydrogenase). Potency, µM (titrated, usually from 57.7 µM), usual class: inhibitors. actives 2.6% (n = 220,000). AID 1347165; note: potency is the fitted concentration of half-maximal effect; 0% is about no effect; nearly all actives have a fitted effect of over 70% in size
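qHTS format, multiple compound concentrations. Buffer 50 mM HEPES pH 7.5/0.01% Tween-20; 200 nM KDM5BΔAP final; 10 min compound preincubation; substrate-mix levels 12.5 µM peptide, 25 µM α-KG, 0.25 mM NAD⁺; 30 min RT; ΔRFU.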
SNCA expr inhib – reduces expression of the alpha-synuclein gene | actives 0.17% (n = 140,000) | HEK-293 SNCA-luciferase knock-in, luminescence, 24 h | Potency, µM (highest dose often 57.2 µM), for the others: at the highest dose activity change, negative = inhibition, actives largely listed as inhibitors;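 note: potency is the fitted concentration of half-maximal effect; plate controls were DMSO cells for no effect and cell-free wells for full effect; nearly all actives have a fitted effect of over 45% in size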
Numbers without * were called inactive; i = inactive; u = inconclusive; x = no result given; ! = not confirmed by another sample; [ ] = another dose, or the depositor's remark. Hits are enriched below; roughly 3% of the tested compounds scored in any of these assays. Unless noted, calls come from the whole dose curve; as a rule, active = well fitted curve in the direction sought with a large enough effect; inconclusive = small, poorly fitted or top-dose-only effect, or another doubt; inactive = no such curve, though single readings can be large; an effect the other way counts as inactive or inconclusive.

SMILES	IP6K1 inhibitor	HEK293 viab	KDM5B inh	SNCA expr inhib
CN(C)C[C@@H]1CN(c2ncccn2)C[C@H]1NC(=O)NCc1ccco1	-1	12%	u	-5%
O=C(NCc1ccccc1F)C1CCCN(Cc2cccc(-c3cccs3)c2)C1 (stereo not given)	4	x	x	x
C#CCNC(=O)c1nc(-c2ccc([S+](C)(=O)[O-])cc2)c2ccccn12	-20	4%	i	7%
COc1ccc(-c2cnc3[nH]cc(CC(=O)NCc4cnccn4)c3c2)cc1	-17	2%[87.6 µM]	i	9%[87.6 µM]
COc1cccc(C(=O)N[C@@H]2CN(c3ccccn3)C[C@H]2CN(C)C)c1	7	-9%	28µM*	-22%
COC(=O)CNC(=O)c1nc(-c2cc(Cl)cc(Cl)c2)c2ccccn12	2	9%	25µM*	28%
O=C(Nc1cccc(C(F)(F)F)c1)c1nc2c(o1)CCN(Cc1cnc[nH]1)CC2	28	1%[87.6 µM]	i	3%[87.6 µM]
CC(C)NC(=O)c1cc(-c2ccc(Cl)cc2Cl)nc2c1cnn2C	-4	0%	89µM*	-11%
CCn1ccnc1CNC(=O)c1cc(OC)ccc1OC1CCN(C(=O)C2CC2)CC1	-9	4%	28µM*	16%
c1ccc(CCCNc2nccc(-c3ccccn3)n2)nc1	20	-6%	28µM*	37%
O=C(C1CCCN1C(=O)c1cccc(-c2ccccn2)c1)N1CCC(Cc2ccccc2)CC1 (stereo not given)	21	-21%	x	-17%
CN(Cc1ccc(F)cc1)c1ccc2ncc(Nc3ccnc(N4CCOCC4)c3)n2n1	-21	-18%[87.6 µM]	28µM*	u
Cc1nc(COc2ccc(C(=O)N3CCN(C4CCS(=O)(=O)C4)CC3)cc2)cs1 (stereo not given)	x	x	i	x
COCCn1c(C)nnc1-c1cc(-c2cccc(OC)c2)ccn1	-2	12%[87.6 µM]	35µM*	27%[87.6 µM]
COc1cccc(-c2cc3c(ccn3C)c(C(=O)NCCc3cnc[nH]3)n2)c1OC	-15	-13%[87.6 µM]	40µM*	46%[87.6 µM]
c1ccc(OCc2noc(-c3ccc(NCC4CCCCO4)nc3)n2)cc1 (stereo not given)	13	-9%	u	133%
COCCNc1ncc(-c2cccc(N[S+](C)(=O)[O-])c2)c2c1OCC2	-6	-1%[87.6 µM]	35µM*	101%[87.6 µM]
CS(=O)(=O)N(Cc1ccccc1)c1ccc(C(=O)Nc2cccc(Cl)c2)cc1	-5	6.3µM*	u	-14%
Cc1ccc([S+](=O)([O-])N2CCN(C(=O)c3nc4cccnc4n(CC(C)C)c3=O)CC2)cc1	-4	-1%	x	0%
CC1(COc2ccc(-c3nc(COc4ccccc4)no3)cn2)CCCNC1 (stereo not given)	19	-7%	u	94%
O=c1[nH]nc(SCc2ccccc2Cl)n1-c1ccc2c(c1)OCCO2	x	x	i	x
O=C(c1ccccc1C(F)(F)F)N1CCc2nc3cc[nH]n3c(=O)c2C1	0	3%	32µM*	-14%
COc1ccc(-c2ccc(C(=O)NC3CCCC3)c(Cl)c2)nn1	-3	x	x	x
Cc1nc(C)n(CCCNc2nccc(-c3ccccn3)n2)n1	0	4%	22µM*	-24%
COC(=O)C1CCN(Cc2cc(=O)oc3c(C)c(C)ccc23)CC1	x	x	i	x
SMILES	IP6K1 inhibitor	HEK293 viab	KDM5B inh	SNCA expr inhib
COc1ccccc1C(=O)NCCNC(=O)c1cccc(-c2ncccc2C#N)c1	11	6%	x	-4%
CN1C(=O)CCCCC1C(=O)NCC1CCN(Cc2cccc(F)c2)CC1 (stereo not given)	11	-7%	i	-25%
COc1ccc(C(=O)N[C@H]2[C@H](O)[C@H](O)C[C@@H]2c2ccc(N3CCOCC3)nc2)cc1OC	7	3%	u	-1%
O=C(O)C(Cl)C12CC3CC(C1)CC(C(Cl)C(=O)O)(C3)C2 (stereo not given)	x	x	i	x
Cc1nn(-c2ccccc2)c2c1C(C)N(CC1CN(Cc3cccc(C(F)(F)F)c3)C1)C2=O (stereo not given)	4	x	x	x
O=C(COc1ccccc1)N[C@H]1[C@H](O)[C@H](O)C[C@@H]1c1ccc(N2CCOCC2)nc1	3	8%[87.6 µM]	32µM*	6%[87.6 µM]
Cn1cnc2cc(-c3ccc(F)cc3)cc(C(=O)NCCCn3ccnc3)c21	0	0%[87.6 µM]	40µM*	-11%[87.6 µM]
Cc1ccc(CNC(=O)c2nc(S(=O)(=O)Cc3ccc(C)cc3)ncc2Cl)cc1	0	1%	i	7%
CCC(C)(C)NC(=O)CSc1nnc(NC2CC2)s1	x	x	i	x
COc1ccc(OC)c(NC(=O)CSc2c3c(nc4cc(Cl)ccc24)CCCC3)c1	23	-6%	i	2%
Cc1cccc(S(=O)(=O)N2CCCN(C)c3ccccc32)c1	-6	-1%	i	-19%
O=C(c1ccc(F)cc1)N1CCCC(C(=O)N2CCC(c3nc4ccncc4[nH]3)CC2)C1 (stereo not given)	10	5%	x	-4%
Cc1ccc(CN(Cc2ccco2)C(=O)c2oc3ccc(C)cc3c2C)cc1	-12	21%	u	20%
Cc1ccccc1-c1nccc2c(=O)cc(-c3cccnc3)oc12	-23	-18%[87.6 µM]	40µM*	-13%[87.6 µM]
O=S(=O)(c1cccnc1)N1CCc2onc(-c3cccc4ccccc34)c2C1	7	5%	32µM*	9%
CNC(=O)c1cnn2cc(C)ccc12	-4	6%[87.6 µM]	32µM*	20%[87.6 µM]
CCOc1ccccc1C(=O)NCC(=O)N1CCN(c2ccccn2)CC1	6	14%	28µM*	21%
O=C(c1ccc(-c2ccco2)cc1)N1CCOC(c2ccccc2)C1 (stereo not given)	7	6%	28µM*	16%
Cc1cc(C)cc(NC(=O)C2CCN(C(=O)c3ncn4c3COC(c3ccccc3)C4)CC2)c1 (stereo not given)	0	-2%	i	121%
CN(c1ccc2sc(C(=O)NC3CCCC3)cc2c1)S(=O)(=O)c1ccc(Cl)cc1	x	x	i	x
CCC(NC(=O)c1cc(OC)ccc1OC1CCN(C(C)=O)CC1)c1ccc(F)cc1 (stereo not given)	-6	7%	28µM*	-1%
O=C(NCC(=O)N1CCN(c2ccccn2)CC1)c1cncc(Br)c1	3	10%	u	1%
Cc1ccc(-c2ccc3nnc(CNC(=O)c4cccnc4)n3n2)cc1	-6	-15%	32µM*	-15%
O=C(Nc1ccc(Oc2ccccc2)cc1)O[C@@H]1CO[C@H]2[C@@H]1OC[C@@H]2n1nnnc1-c1ccc(-c2ccccc2)cc1	-3	2%	u	-5%
CC(=O)Nc1ccc(CC(=O)N2CCc3c(nc4cc(-c5ccccc5Cl)[nH]n4c3=O)C2)cc1	31	8%	25µM*	23%
O=C(NC(Cc1ccccc1)C(=O)N1CCN(c2ncccn2)CC1)c1ccccc1 (stereo not given)	x	x	i	x
O=C(N[C@H]1CCOC[C@H]1C1CCOCC1)c1cc(=O)[nH]c2ccc(F)cc12	3	3%	22µM*	5%
CCCn1cc(-c2ccnc(NC3CCN(Cc4ccccn4)CC3)n2)c(C)n1	9	-29%	28µM*	u
Cn1cc(-c2cnc(Nc3ccc(F)cc3)c3c2CCO3)cn1	-14	-21%[87.6 µM]	6.3µM*	62%[87.6 µM]
